# HP1b binding inh – blocks HP1-beta chromodomain binding to methylated histone tails. P83916. 0.56% of 390,000 active. AlphaScreen HP1-beta / biotin-H3K9me3 peptide binding. AID 540317. Potency, µM (top dose mostly 114 µM), for inactives: top-dose activity change, negative = inhibition, actives largely listed as inhibitors; further: potency means the concentration at half of the fitted maximal effect; nearly all actives have a fitted effect of over 70% in size
#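 AlphaScreen: HP1-beta (50 nM) preformed 30 min with biotin-H3(1-18)K9me3 peptide (50 nM) in PBS pH 7.4, 0.01% Tween-20. Compound added for 30 min at RT, then streptavidin donor/nickel chelate acceptor beads (10 ug/mL) for 30 min.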
# G9a inh – G9a (human) methyltransferase inhibition; Q96KQ7; G9a H3K9 monomethylation, AlphaScreen, 2 h; Potency, µM (highest dose often 102 µM), for inactives: at the highest dose activity, negative = inhibition, most hits filed as inhibitors; 8.8% of 350,000 active; AID 504332; further: potency means the concentration at half of the fitted maximal effect; on the % scale 0 is the no-effect control and ±100 the full control effect; nearly all actives have a fitted effect of over 75% in size
#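 G9a (20 nM) was preincubated 15 min with compound, then reacted 2 h at room temperature with 500 nM biotin-H3K9 peptide and 20 µM SAM. Monomethyl-H3K9 detected by AlphaScreen using anti-H3K9me1 antibody.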
# JMJD2A Tudor – JMJD2A Tudor domain (human) inhibition; 4.4% of 390,000 active; Potency, µM (series often up to 114 µM), inactives show at the top dose activity change, negative = inhibition, hits mostly inhibitors; AID 504339; AlphaScreen JMJD2A-Tudor / H3K4me3 peptide binding; further: potency means the concentration at half of the fitted maximal effect; on the % scale 0 is the no-effect control and ±100 the full control effect; nearly all actives have a fitted effect of over 50% in size
# CtBP-E1A inh – CtBP/E1A binding inhibition | 0.49% of 340,000 active | AID 651724 | AlphaScreen GST-E1A/His-CtBP binding, 1536-well; stronger effect = lower value | activity change, % (test concentration not listed); in the data active means activity change below about -65%; inconclusive means mostly about -30% to -63%; further: on the % scale 0 is the no-effect control and ±100 the full control effect
#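 Steps: dispense buffer (Tris pH 8.0, NaCl 300 mM, TCEP 1 mM, BSA, Tween 20); add 5X protein mix (GST-E1A, His-CtBP, 125 nM each); pin 23 nL compound; 2 h at 37 °C, dark; add 5X beads (50 ug/mL); 1 h; read.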
# Six1-Eya2 blk – blocks human Six1 binding to Eya2. Q15475+O00167. AlphaScreen GST-Six1/His-Eya2 binding, biochemical; stronger effect = lower value. activity change, % (test concentration not listed). 0.56% of 360,000 active. AID 651725; in the data active means activity change below about -65%; inconclusive means mostly about -30% to -63%; further: on the % scale 0 is the no-effect control and ±100 the full control effect
#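 Six1/Eya2 binding was read as AlphaScreen signal after compounds were pinned into GST-Six1 plus His-tagged Eya2 (5X stock 250/500 nM) in pH 8.0 Tris/NaCl/TCEP buffer, beads added, then incubated 1 h, 37 C, dark.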
# BAZ2B block – inhibitors of human BAZ2B bromodomain | Potency, µM (top dose mostly 114 µM), for the others: top-dose activity change, negative = inhibition, actives largely listed as inhibitors | Q9UIF8 | 4.4% of 360,000 active | AlphaScreen BAZ2B-H3K14Ac peptide displacement | AID 504333; further: potency means the concentration at half of the fitted maximal effect; on the % scale 0 is the no-effect control and ±100 the full control effect; nearly all actives have a fitted effect of over 60% in size
#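 Protein-peptide AlphaScreen: BAZ2B 50 nM, b-H3K14Ac 50 nM, 1x PBS pH 7.4 + 0.01% Tween-20. Preincubation 30 min RT; cpd 30 min RT (top 110 uM); beads 20 min RT, light-protected.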
# The depositor's hits bear a star; ? = inconclusive; · = no result given; [ ] = another dose, or the depositor's remark. Sampled rows, rich in hits. Any-hit rate of the full collection: about 10%. Unless noted, the call rests on the fitted dose curve; in most records, active means well fitted inhibition curve with a large enough effect; inconclusive means small, poorly fitted or top-dose-only effect; inactive means no such curve, though single readings can be large or run the other way.
SMILES,HP1b binding inh,G9a inh,JMJD2A Tudor,CtBP-E1A inh,Six1-Eya2 blk,BAZ2B block
O=c1nc2ccccc2c2n1CC(CN1CCN(c3ccccc3)CC1)N2 (centres undefined),·,34%[59 µM],·,·,·,·
O=C(CSc1nc2ccccc2[nH]1)NCc1ccc2c(c1)OCO2,15%,25µM*,-2%,10,-8,-9%
O=C(c1ccccc1)c1cccc(NC(=O)c2ccc(Br)o2)c1,5%,45µM*,-19%,-11,-13,-39%
CNC(=O)c1cc2cc(OC)ccc2oc1=N,13%,56µM*,-7%,2,13,-25%
Cc1cccc(NC(=O)CSCC(=O)Nc2cc(S(=O)(=O)N3CCOCC3)ccc2OC(C)C)c1,10%,-50%,-19%,6,-5,-3%
CN(CC(=O)Nc1ccc(F)cc1)C(=O)Cn1c(=O)oc2ccccc21,29%,-6%[12.7 µM],5%,6,3,-2%
CC(=O)c1cccc(NC(=O)/C(=C\c2cccnc2)NC(=O)c2ccccc2)c1,24%,14%,8%,-15,1,-2%
COc1ccc(CNc2nc(NC(C)=O)nn2-c2ccccc2)cc1,45%,4%,-8%,-9,7,-15%
COc1ccc(OC)c(CN2CCN(S(=O)(=O)c3ccccc3)CC2)c1,?,-28%[59 µM],20µM*,-1,1,?
NNC(=O)Nc1cccc(C(F)(F)F)c1,56%,15%,-6%,0,12,-2%
CCCc1nnc(NC(=O)C2CCCO2)s1 (centres undefined),49%,-10%,-7%,44,27,-4%
COc1cc(/C=N/N(C)C)cc(Br)c1O,13%,14µM*,-27%,-9,-1,-32%
O=C(O)c1c[nH]c2c(C(F)(F)F)cccc2c1=O,32%,35µM*,25µM*,22,18,?
O=[N+]([O-])c1ccc(O)c(C=Nc2ccc3oc(Cc4ccc(Cl)cc4)nc3c2)c1,·,28µM*,·,·,·,?
COc1ccc(CCNC(=O)c2cc3c(F)cccc3s2)cc1OC,2%,-12%,-9%,-17,-14,-4%
N=c1n(CCO)c2ccccc2n1CCOc1ccc(F)cc1,21%,4%[59 µM],-17%,·,·,2%
CCCn1nnc(NC(=S)NC(=O)c2cccs2)n1,-13%,14µM*,7.9µM*,-3,0,-29%
O=C1OC(c2ccccc2)=C/C1=C/N1CCOCC1,-7%,8.9µM*,-31%,-3,-1,-31%
COC(=O)c1cc(=O)c2c(ccc3oc(=O)ccc32)[nH]1,·,·,·,-2,-7,·
COC(=O)c1ccc(C(=O)OC)c(NC(=O)N2c3ccccc3Sc3ccccc32)c1,4%,8%[59 µM],-11%,1,2,10%
CC(=O)NC(=S)Nc1ccc(NC(=S)NC(=O)c2cccs2)cc1,35%,·,-29%,5,2,-6%
CCOCCCn1c(=N)c(C(N)=S)cc2c(=O)n3cccc(C)c3nc21,-23%,?,79µM*,-29,-22,?
COc1ccc(S(=O)(=O)N2CCOCC2)cc1NC(=O)CCNC(=O)c1ccc(Br)cc1,8%,16µM*,-14%,0,-3,1%

# Bioassay records as filed in PubChem BioAssay.
